Reference: the supplement of paper PMC6555819

tested on: RARa homodimer (NR concentration 270 nM); test: PBM binding z-score (relative to random genomic background probes); higher = stronger binding; sequences stand for … in GC…GCGATTGACAGCGTAGAATGAAGG
In short: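 Each nuclear receptor dimer, without ligand, was incubated for 1 h on custom Agilent 4×180K protein-binding microarrays. Binding was detected with antibodies against each partner (one per run), and scanned fluorescence was regression-normalized. The binding z-scores are referenced to random human genomic background probes.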

Sequence	PBM binding z-score
AATACTGGGTCATCGTAGGCCAGAGTACGCACAG	0.903
CAGCCTAGGTCAGGGCCGGTATAGGAGGAACGTT	-0.753
TAGCCTAGTTCATTGGGCCAGTATAGTACGCATC	-0.777
ATCGAAAGGTCGAAGTGAGTATAGAGAAAGGGAA	1.12
GCTAGTTGGTCAGTAACAGGTCACACACCGGTCG	1.15
GCTAGTTGTTCAGTAAAAGGTCACACACCGGTCG	2.41
CCGACTGAGGCATAAGGTTACCATAAGCCAGCCC	0.101
GATACAGGGTCAGCTAAAGGCCAGAGTATGGAAA	0.412
CCGACTGGAGCAAAGGTTACCATACTCAGTACGA	-0.322
CGTCCAAGGTCAGAGAGGTCAGTGGATGCCGAGT	0.8
ACTAGTTGGTCAGCTGAGGTCACCCACAATTCGG	1.52
ATCTCTTGGTAAAGTTCAGTGAAAGATCGATAGA	1.65
CAAACTAGGTCAAGAGGTCGAAGTCCGCTTCCCG	1.54
TAGTCTAGGTCATGCGGGCCAGTATAGTGTCGGC	0.351
CCCACTGGGCCAAAGGTCATTGATTCCAATGCTC	1.99
ACTAGCAGGCCAAGTTTGGGTCACTCTAACAAAG	-0.645
CATACAGGGTCAGCTAGTCCAGAGTAGGGACGGC	0.913
GCTGCTAGGTCAAATGATGGTCAGCTAAAGCTCG	-0.123
TGAAAGAGGTTAAAGATCAGGGAACGTGGCGTCG	0.0643
AGAACGAGGGCAATGAATTGATAGCACGGGTGGC	0.175
ATATGTGGGTTACATCCGGGTCATTCAGGCTATG	1.06
ATACCAGGGTGATCGTGAGGTCGTTGATACTAAC	0.625
